Data published in PubChem BioAssay AID1347426 (Functional Genomics Laboratory (NCATS/FGL), 2020).
Screen size: about 31,000 sequences; about 1,400 (4.5%) were called active.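 Rule for the calls: active = median seed-adjusted z-score above 1 or below -1; inactive = the rest.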 Many of the other results were omitted from the sample, so actives are more common in it than they were.

Assay: Novel Modifiers of Survival Motor Neuron (SMN) Protein: Gene Identification via Genome-wide siRNA Screen;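 note: luminescence tracks full-length SMN protein made from the SMN2 reporter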
Conditions: HEK293T SMN2-luciferase reporter, siRNA knockdown, 72 h; actives lie on both sides
How it was run: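 Steps: spot 1 pmol siRNA, add Lipofectamine RNAiMax in serum-free DMEM, seed HEK293T SMN2–luciferase reporter cells; incubate 72 h at 37 °C; add ONE-Glo; normalize luminescence to control siRNA, log10, MAD. Candidates: |MAD| > 1.0.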

Sequence	median seed-adjusted z-score
GAAUUGGACUGGAUGCUAATT against DGKK	0 (inactive)
CAAUGAACACUACUAACCATT against IL31RA	0.36 (inactive)
GCUUGCAGUUAAUAUCAUUTT against ODC1	-1.64 (active)
GUCUCAAUCUAAUAAGGAATT against TTLL1	0.322 (inactive)
GCAGAGUCAUGACCAGGGATT against CHST6	0.372 (inactive)
GGUUCUGCUUUAUUACCUUTT against HNRNPD	0.504 (inactive)
GGAUGUUUCCUACCUAUAUTT against FOLR1	-1.31 (active)
UCAAUGCCUCCUUAAUUUUTT against ZNF321	-0.642 (inactive)
GGCAUAUGGUUAUCGAGGATT against EML4	0.958 (inactive)
GCAAGUAUUUUGACAAGGUTT against KIF7	0.0274 (inactive)
GCUUUAUGUGGGCUCAUUATT against RBM39	-1.82 (active)
GCAGAUACAUUGAUCGCAUTT against PRPF8	-1.54 (active)
GAGCUGAACUUGUCAUUCUTT against RANGAP1	-0.0379 (inactive)
AGAUAAGGAUGAAUUGAUATT against KLRB1	-0.44 (inactive)
GCAAGGAUAUGUACCAGAUTT against AGXT	0.017 (inactive)
CCUCAGGGAAGUACCCAAATT against RNASE8	0.00771 (inactive)
AAAUUCCCGUCAUUGAAAATT against SNRPA1	-2.71 (active)
UCCUAAAUGUGACCCGGUATT against ZMYND19	0.369 (inactive)
GCACGUUUGAGUACGAAUATT against SFPQ	-1.15 (active)
GAUUGUCAAUGGGUGUAUUTT against AOF1	-0.211 (inactive)
GAACUGUGCUGAUGUGAAATT against PATE1	1.21 (active)
AGUUCAUCGAUGACAUGGATT against COL6A2	0.0119 (inactive)

Sequence	median seed-adjusted z-score
GGAGGGUCUUCAUCGCUGATT against POLR2C	-2.95 (active)
CCUCGUUUGACAUCCACUATT against CTSD	-0.282 (inactive)
GAGAUAUACGAGGAGAUUATT against TIGD1	0.224 (inactive)
AGAGGAGAGUGGAAUUCCATT against ARID3C	-1.32 (active)
CCGGAGAUGGAUGAAUCUATT against ICAM5	-1 (active)
CAAGGGUAUUAUUCGAGUUTT against PPP1R3A	-0.241 (inactive)
GGAUACUUCAGGACUAGAATT against PNN	1.29 (active)
GGUCAUUGCCCGAACAAUATT against BNC1	-0.631 (inactive)
ACCUGAUGGUGGGCGCAAATT against MYBPC3	0.304 (inactive)
CAGACAAGCUGAUCCGCAUTT against TGM5	0.0181 (inactive)
GGCUCAUAAUGGAGCAGGUTT against TIMM13	-0.422 (inactive)
GACCCGUUUAUACAACAAATT against MX2	-0.0346 (inactive)
GCAUUGAAACGAAUGGGAATT against UBA5	-0.105 (inactive)
CAAUGUCCGGAAGCAGUUUTT against ACAD8	1.06 (active)
ACACCACGCUCAACAUCAATT against ZBED1	0.0567 (inactive)
GAGCAGGUGUUAUUAUGGATT against CLCN3	-0.0801 (inactive)
CAGCAGAGCCGAUCCAAGATT against GPR37L1	-0.0348 (inactive)
GAGGUGAACUGGAAGCGAATT against MBOAT1	-1.22 (active)
ACAGAUCCAUUUUUAGGGATT against PKIG	0.0916 (inactive)
GCUGAUUUUUGCUAAUAAATT against ARL5A	0 (inactive)
GCAAUGAGAUGAACACCGATT against NPEPL1	1.12 (active)
UCACGUCACUACUUAAAAATT against ZNF644	0.389 (inactive)

Sequence	median seed-adjusted z-score
GGAAGUAUCAGAUCUUGAATT against CYFIP2	-0.322 (inactive)
GCCUAGAGGAUACCCAAAATT against NPVF	0.588 (inactive)
CCGCAGUGGAAAUACCAUATT against ANGEL1	-0.332 (inactive)
CUUUAUGACUUAGAGUUAATT against BAAT	0.641 (inactive)
AGUUUCAUUUCAAUAAGUATT against HOXD1	0.144 (inactive)
CAAUGACUAUGAAUAAGUATT against SLC9A2	-1.02 (active)
CCUGGAAAGUACUCUAGAATT against PGS1	1.36 (active)
AGAACUGCGUGACUAUACATT against ZNF417	0.0205 (inactive)
CCAACGAACUCCUUACUUATT against SCP2	0.413 (inactive)
GCAGAUGACUACAACUUUATT against E2F5	-0.628 (inactive)
GAGAAUAUCUGGAACCAGUTT against BDKRB1	0.448 (inactive)
CUGUUCUGCUUAUAUGGAATT against HNRPLL	0 (inactive)
GCCUUACUCUGAUCUGGUATT against IL1RAP	-0.23 (inactive)
GAAUGGGUCUUGUAAAUCATT against PPAT	-1.51 (active)
CAUUCACCACAAUAGCUAUTT against GPR1	0.0609 (inactive)
CACCUGCUAUGUUACGGGATT against BAT2	0.0889 (inactive)
GAGUUAAGGAGGUAGAUGATT against SNX5	-0.141 (inactive)
CGAGUGAAGUGGGAUGAGATT against STARD5	-0.0333 (inactive)
GGAAGAACGUGUAACCGAATT against RDX	0.123 (inactive)
GAUUAAUCCUUCAAUGAUUTT against TAF9B	-0.0247 (inactive)
GAAUGUUAGUAGACGGGUUTT against IKZF5	0.399 (inactive)
GACCAAAAGUGGAACUCCATT against PTPN23	-0.0473 (inactive)

Sequence	median seed-adjusted z-score
GUGGGAGUCGGGACAUAUATT against MAFK	1.73 (active)
GCAACUUCAUUUCUCAUCUTT against CA6	0.349 (inactive)
GAAUCCGGAUGAGUACUAUTT against PHF17	1.01 (active)
CCCAAUUCAGAUUACUACATT against POLN	-0.129 (inactive)
GGACAUGAACCAUACGAAUTT against PRPF8	-1.54 (active)
CGAGUUUGAUGAAAGAGGATT against NT5E	0.199 (inactive)
GGUGCUACAUCCUAGAGAATT against SULF2	-0.109 (inactive)
UCGUCUUUGUCACCCGAAATT against CCL5	0.11 (inactive)
GACUACCAGUUGAUCAUGUTT against TTBK1	0.00054 (inactive)
CCAUUGGGCUAUGACCUGATT against ACOT4	-0.158 (inactive)
GUGACGGCUUUAGACCUGATT against PRTFDC1	0.493 (inactive)
GGAUAAUGAGUCGGAAGUATT against CNTN4	-0.407 (inactive)
GGCUACAAUUUAAGACGAUTT against TNR	0.498 (inactive)
AAAAGAACGAGGAAGUUAUTT against CACNG2	0.00759 (inactive)
GGACUACUAUGCCACUGCUTT against SSTR4	-0.00217 (inactive)
GGAGAUUCAUUCUAACCAUTT against ADAMTS19	-0.39 (inactive)
CGUUGUUUUUGAGCACGUUTT against LMBR1	0.236 (inactive)
CCAAUGCAGUGAUUACCGUTT against HSPA1L	-1.27 (active)
CGAGCUGCACGUUCCUAUATT against IRF7	-0.304 (inactive)
GCACCAACCUGACCUGUCATT against CD33	-0.355 (inactive)
GGAGACUAGUGGUGGGAUATT against CCL16	-0.308 (inactive)
CCAUCGCCUUGAAGGAGAATT against RNF31	-0.687 (inactive)

Sequence	median seed-adjusted z-score
GAAUUGAAACGAGCUAGAATT against TAF13	-0.919 (inactive)
GGCUAGUAGCUGAACUUCATT against DIMT1L	0.0156 (inactive)
GAGCUAUAAUCAGACCUGUTT against ART5	-0.354 (inactive)
GGAUCCCUAUGUUCGGAAATT against AP2B1	-0.214 (inactive)
GCACCAGCCUUAACCCUCATT against RAB1B	1.55 (active)
CUAUAGGAAUGUUGAAUAATT against WDR33	3.27 (active)
CGCAUUGCUUACUUACAAATT against PCDHA10	0.0404 (inactive)
GGAGAAUGCCGAAGAGGAATT against POLR2F	-3.52 (active)
CCCUUUUACUAUUCAGCGATT against PPP4R2	0.211 (inactive)
CAAUCGUCCAAUGAUCUUATT against PCDHB1	0.342 (inactive)
GAGUCACAGUCGUUAUUCUTT against CNOT4	-0.116 (inactive)
GGAGACUUACUACCUAUAATT against PARD6B	0.315 (inactive)
AGAAUGCACCAAACAAACATT against DOLPP1	0.00977 (inactive)
GAAAGCAACUGACACUCUUTT against ATP2C2	-0.302 (inactive)
GCAGGUACAUGUCUUGUCUTT against SPRY2	0.148 (inactive)
CAACGAUGCUAGAAGAAUUTT against PCOLCE2	-1.15 (active)
GGACUACACGUACUUCUCATT against KIRREL3	-0.206 (inactive)
CAUUCUCAGUCAUCAUAGATT against ATP8A2	0 (inactive)
GGAACUUCCUGAGAACAUUTT against MAP3K8	-0.533 (inactive)
UGAGGACAAGGAUUUGGAATT against EIF2S2	0.576 (inactive)
GAUCCAAUGUAAACGUGGATT against GRLF1	0.0307 (inactive)
